This is a sample that favours compounds with a hit; in the whole collection about 0.97% have one here.
BioA inh: M. tuberculosis BioA enzyme inhibitors, primary screen, biochemical, plate reader, single point, HTS | AID 602481, 2012 | inhibition, % at 9.99 µM | 7,8-diaminopelargonic acid synthase BioA (Mycobacterium tuberculosis) | purified M. tuberculosis BioA enzyme | 0.096% of 360,000 active; in the data active means inhibition above about 40%
FadD28 FP inh: inhibitors of FadD28 bisubstrate probe binding, primary screen, biochemical, fluorescence polarization, single point; Mycobacterium tuberculosis FadD28 fatty-acid-AMP ligase; inhibition, % at 12.5 µM; 0.22% of 360,000 active; AID 588549, 2011; in the data active means inhibition above about 8.5%, passing the limit was not always enough
UGM FP inh: M. tuberculosis UGM enzyme inhibitors, primary screen, biochemical, fluorescence polarization, single point; purified UGM, fluorescence polarization probe displacement; 0.06% of 320,000 active; inhibition, % at 10 µM; UDP-galactopyranose mutase (Mycobacterium tuberculosis (strain ATCC 25618 / H37Rv)), …; in the data active means inhibition above about 10%, passing the limit was not always enough
RecA intein inh: Mtb RecA intein splicing inhibitors, primary screen, biochemical, fluorescence, HTS. Protein RecA (Mycobacterium tuberculosis (strain ATCC 25618 / H37Rv)), P9WHJ3. cell-free RecA intein splicing. inhibition, % (concentration not given with the values). 0.75% of 290,000 active; in the data active means inhibition above about 30%;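 further: 0% = vehicle wells and 100% = reference inhibitor control wells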
Target sequence (P9WHJ3 whole entry, looked up): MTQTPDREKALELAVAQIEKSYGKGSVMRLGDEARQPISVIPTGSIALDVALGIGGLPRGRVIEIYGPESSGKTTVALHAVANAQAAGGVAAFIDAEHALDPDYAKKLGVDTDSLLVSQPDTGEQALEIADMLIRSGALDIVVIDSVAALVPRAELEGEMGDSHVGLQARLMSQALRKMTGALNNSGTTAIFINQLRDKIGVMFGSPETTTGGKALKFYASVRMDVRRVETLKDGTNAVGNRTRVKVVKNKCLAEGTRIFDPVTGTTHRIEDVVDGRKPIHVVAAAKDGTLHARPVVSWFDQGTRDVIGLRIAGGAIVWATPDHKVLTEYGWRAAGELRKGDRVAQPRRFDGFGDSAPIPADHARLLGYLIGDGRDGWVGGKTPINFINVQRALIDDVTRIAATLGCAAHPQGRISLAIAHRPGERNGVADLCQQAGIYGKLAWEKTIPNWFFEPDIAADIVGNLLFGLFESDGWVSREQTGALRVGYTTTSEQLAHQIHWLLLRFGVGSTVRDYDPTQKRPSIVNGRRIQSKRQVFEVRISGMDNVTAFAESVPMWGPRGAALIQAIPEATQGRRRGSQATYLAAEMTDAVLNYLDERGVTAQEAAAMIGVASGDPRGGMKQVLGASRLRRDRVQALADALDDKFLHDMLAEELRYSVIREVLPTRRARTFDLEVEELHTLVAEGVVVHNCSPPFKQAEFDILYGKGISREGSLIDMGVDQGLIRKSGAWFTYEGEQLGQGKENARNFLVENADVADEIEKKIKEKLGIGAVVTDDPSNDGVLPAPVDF
Rv3671c inh: Rv3671c serine protease inhibitors, primary screen, biochemical, fluorescence polarization, M. tuberculosis H37Rv. inhibition, % at 5.96 µM. P9WHR9. AID 2606, 2010. 0.048% of 320,000 active; in the data active means inhibition above about 38%;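 further: extracellular domain of Rv3671c used as enzyme; 0% = enzyme with DMSO and 100% = no enzyme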
TcdB GH inh: TcdB glycohydrolase inhibitors, primary screen, biochemical, single point, plate reader; Toxin B (Clostridioides difficile), P18177; TcdB glycohydrolase enzymatic assay; inhibition, % at 9.99 µM; 0.24% of 350,000 active; in the data active means inhibition above about 10%
GFP chromophore: counter-screen: blocks GFP chromophore formation, dose response, counter-screen, biochemical, fluorescence, homogeneous; shares compounds with RecA intein inh; cell-free GFP chromophore formation; EC50, µM; 83% of 2,100 active; AID 434968, 2010; call rule not given here
Numbers without * were called inactive; nt = no result given; ! = not confirmed by another sample.

SMILES	BioA inh	FadD28 FP inh	UGM FP inh	RecA intein inh	Rv3671c inh	TcdB GH inh	GFP chromophore
COCCn1c(SCC(=O)NCc2ccc(F)cc2)nc2ccccc21	-4	-1	1	-3	5	-7	nt
C[C@@H]1CCCCO[C@H](CN(C)S(=O)(=O)c2ccc(Cl)cc2)[C@@H](C)CN([C@@H](C)CO)C(=O)c2cc(NC(=O)Nc3cccc4ccccc34)ccc2O1	0	nt	nt	nt	nt	-1	nt
CNCCc1ccccn1	0	-1	nt	-2	5	1	nt
COCC#Cc1ccc2c(c1)O[C@H](CN(C)C(=O)c1ccccc1)[C@@H](C)CN([C@@H](C)CO)S2(=O)=O	-1	nt	nt	nt	nt	0	nt
O=[N+]([O-])c1cc(Br)c(Nc2ccccc2)c([N+](=O)[O-])c1	-1	-3	7	64*	6	1	20*
O=C(C[C@@H]1CC[C@H](NC(=O)CN2CCOCC2)[C@H](CO)O1)NCc1cccc(F)c1	-2	nt	nt	nt	nt	1	nt
CC(/C=C1\SC(=S)N(CC(=O)O)C1=O)=C\c1ccccc1	nt	1	2	9	2	1	nt
CCCC1C(C#N)=C(N)Oc2n[nH]c(C(C)(C)C)c21 (stereo unspecified)	-1	0	3	74*	-4	nt	1.7*
O=C(N[C@@H](Cc1c[nH]c2ccccc12)C(=O)O)C1CCN(S(=O)(=O)c2ccc(Cl)cc2)CC1	2	-1	-1	1	-14	1	nt
O=C1c2ccccc2OC2(C=Cc3ccccc3O2)N1Cc1ccccc1 (stereo unspecified)	-5	-1	-2	32*	-2	nt	>38
O=C1NC(=O)C(=Cc2ccc(Oc3ccc([N+](=O)[O-])cc3)cc2)C(=O)N1	nt	0	-3	68*	-160	nt	>38
COc1ccc(C(=O)N2C[C@H]3[C@@H](c4ccccc42)[C@H](CO)N3C(=O)c2ccc(F)cc2)cc1	-2	nt	nt	nt	nt	0	nt
Cc1ccc(-c2cnc3c(c2)C(=O)N([C@H](C)CO)C[C@@H](C)[C@@H](CN(C)C)O3)cc1	-3	nt	nt	nt	nt	-1	nt
O=S(=O)(NC[C@@H]1CC[C@H]2[C@H](CN2Cc2cccc(-c3ccccn3)c2)O1)c1ccccc1	nt	nt	nt	nt	nt	0	nt
CNC[C@@H]1OCCCC[C@@H](C)Oc2ccc(NS(=O)(=O)c3c(C)noc3C)cc2C(=O)N([C@@H](C)CO)C[C@H]1C	-3	nt	nt	nt	nt	nt	nt
CCc1cccc(CC)c1NC(=O)/C(C#N)=C/c1ccccc1C(F)(F)F	-1	-4	0	31*	-15	nt	32*
O=C(c1cccc(F)c1)N1CC[C@@H]2[C@H]1c1cc(-c3ccccc3)ccc1N[C@@H]2CO	nt	nt	nt	nt	nt	0	nt
COCC(=O)N1[C@H](CO)[C@@H](c2ccccc2)C12CN(C(=O)NC1CCCCC1)C2	nt	nt	nt	nt	nt	-1	nt
Cc1cc(-c2[nH]nc3c2C(c2ccsc2)C(C#N)=C(N)O3)c(C)s1 (stereo unspecified)	nt	1	-7	86*	3	nt	6.6*
O=S(=O)(c1ccccc1S(=O)(=O)N1CCCCC1)N1CCCCC1	1	-1	-4	-11	0	0	nt
CCCN(C)C[C@@H]1OCCCC[C@@H](C)Oc2ccc(NS(=O)(=O)c3ccc(F)cc3)cc2C(=O)N([C@H](C)CO)C[C@@H]1C	0	nt	nt	nt	nt	0	nt
CCCCCc1cc(=O)oc2c(C(CCN3CCCC(C)C3)c3ccc(OC)cc3)c(OC)cc(OC)c12 (stereo unspecified)	-1	-6	0	37*	4	1	18*
CC(C)(C)OC(=O)N/N=C\c1ccc(OC(=O)c2ccco2)cc1	nt	-2	0	43*	9	1	>38
CC1CCCN(C(=O)COc2ccc(NC(=O)c3cccs3)cc2)C1 (stereo unspecified)	nt	-2	1	44*	0	5	>38
COCC(=O)N1CC2(C1)CN(Cc1cc(F)ccc1F)[C@H](CO)c1c2c2ccc(OC)cc2n1C	nt	nt	nt	nt	nt	1	nt
SMILES	BioA inh	FadD28 FP inh	UGM FP inh	RecA intein inh	Rv3671c inh	TcdB GH inh	GFP chromophore
CCOC(=O)CS(=O)(=O)c1nc(-c2ccccc2)cc(C(F)(F)F)n1	nt	-3	-1	72*	-8	nt	5.9*
CC1=NN(c2ccc(C)c(C)c2)C(=O)C1C(c1cccc(O)c1)C1C(=O)N(c2ccc(C)c(C)c2)N=C1C (stereo unspecified)	-2	-2	9	95*	-176	nt	0.91*
CC=Cc1ccc2n(c1=O)C[C@H]1[C@H](CO)[C@@H](C(=O)NC3CCCC3)N(CCC)[C@@H]21 (mixture of isomers)	nt	nt	nt	nt	nt	0	nt
Cn1nc(-c2ccc(Cl)cc2)nc2c(=O)n(C)c(=O)nc1-2	2	nt	5	94*	-152	nt	0.36*
O=C1C=C(N2CCCCC2)c2ccccc2C1=O	0	1	0	98*	-105	-1	2*
CCC(=O)N1[C@H](C(=O)Nc2ccccc2)[C@@H](CO)[C@@H]2Cn3c(ccc(C4=CCCC4)c3=O)[C@@H]21	2	nt	nt	nt	nt	0	nt
Cc1[nH]nc2c1C(c1ccoc1)C(C#N)=C(N)O2 (stereo unspecified)	0	-3	2	84*	1	nt	18*
O=C(O)c1cc2c(s1)CCCC2	-1	0	0	nt	2	nt	nt
O=C(N[C@H]1CC[C@@H](CCn2cc(C3(O)CCCC3)nn2)O[C@H]1CO)c1ccccc1F	-2	nt	nt	nt	nt	0	nt
O=C(Nc1cccc(F)c1)N1CCC(c2ccccc2)CC1	32	0	2	38*	-12	0	>38
CCCCNC(=O)c1c(N)n(Cc2ccc3c(c2)OCO3)c2nc3ccccc3nc12	-1	2	3	68*	-8	2	>38
O=CN1CCN(C(=O)c2cccc([N+](=O)[O-])c2)CC1	0	-2	-3	-3	7	3	nt
C/C(CC(=O)Nc1ccccn1)=N\NC(=O)c1cccc(C)c1	nt	0	0	41*	10	-2	37*
O=C(C[C@@H]1C=C[C@@H](NC(=O)C2CCOCC2)[C@H](CO)O1)Nc1ccccc1	nt	nt	nt	nt	nt	0	nt
O=C(O)c1cc(N/N=C/c2ccc(OCc3ccccc3)cc2)ccc1Cl	nt	3	1	2	4	-1	nt
CCCCCn1c(NC(=O)c2ccco2)c(S(=O)(=O)c2ccc(C)cc2)c2nc3ccccc3nc21	1	1	1	80*	-19	nt	>38
Cc1[nH][nH]c(=O)c1C(c1ccc([N+](=O)[O-])cc1)c1c(C)[nH][nH]c1=O	nt	-2	-2	96*	2	-1	0.69*
Fc1cccc(/C=N/Nc2nncc3ccccc23)c1	0	1	0	-1	-18	0	nt
O=C(O)CN1C(=O)/C(=C\c2cccc(OCc3ccc(Cl)cc3Cl)c2)SC1=S	13	-6	-1	40*	nt	-1	21*
CCOc1ccc2c(c1)-c1c(ssc1=S)C(C)(C)N2	nt	1	0	51*	11	nt	12*
